Data: the supplement of paper PMC4466140

B1: unnamed (peptide)
chain: LYKRKPILLPDPKPL
B2: unnamed (peptide)
chain: NHSRSLFSLPGNQQS
B3: unnamed (peptide)
chain: RRTRLRPPTPLSQLL

Molecular target: AgAbp1
Assay: SPOT peptide array binding signal intensity (averaged, normalized) (arbitrary units (background-subtracted, floor 0; scale differs between SH3 domains)); higher = stronger binding of the SH3 domain to the peptide
Protocol: (§1)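 GST-tagged SH3 domains from S. cerevisiae (Sc), A. gossypii (Ag), C. albicans (Ca) and S. pombe (Sp) were incubated at 10 ug/ml overnight at 4 C on cellulose SPOT membranes carrying 292 synthetic 15-mer peptides mined from the S. cerevisiae proteome (cysteines replaced by serines). Binding was detected with anti-GST antibody, HRP secondary and chemiluminescence, quantified with Genespotter, and reported as normalized spot intensities averaged over biological replicates.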

Binder | SPOT peptide array binding signal intensity
B1 | 30.5
B2 | 31
B3 | 31.5

Molecular target: AgBbc1
Assay: as above
Protocol: as §1

Binder | SPOT peptide array binding signal intensity
B1 | ≤ 0
B2 | 21.5
B3 | 145

Molecular target: AgBem1-D1
Assay: as above
Protocol: as §1

Binder | SPOT peptide array binding signal intensity
B1 | ≤ 0
B2 | 96.5
B3 | 113

Molecular target: AgBzz1-D1
Assay: as above
Protocol: as §1

Binder | SPOT peptide array binding signal intensity
B1 | 44
B2 | 38
B3 | 80.8

Molecular target: AgBzz1-D2
Assay: as above
Protocol: as §1

Binder | SPOT peptide array binding signal intensity
B1 | 70
B2 | 20.5
B3 | 45.5

Molecular target: AgCyk3
Assay: as above
Protocol: as §1

Binder | SPOT peptide array binding signal intensity
B1 | ≤ 0
B2 | 1
B3 | 1.5

Molecular target: AgFus1
Assay: as above
Protocol: as §1

Binder | SPOT peptide array binding signal intensity
B1 | ≤ 0
B2 | 786
B3 | 1120

Molecular target: AgHof1
Assay: as above
Protocol: as §1

Binder | SPOT peptide array binding signal intensity
B1 | 11
B2 | 58.8
B3 | 123

Molecular target: AgHse1
Assay: as above
Protocol: as §1

Binder | SPOT peptide array binding signal intensity
B1 | 93
B2 | 2350
B3 | 866

Molecular target: AgLsb1
Assay: as above
Protocol: as §1

Binder | SPOT peptide array binding signal intensity
B1 | 208
B2 | 246
B3 | 154

Molecular target: AgLsb4
Assay: as above
Protocol: as §1

Binder | SPOT peptide array binding signal intensity
B1 | 1.5
B2 | 45
B3 | 100

Molecular target: AgMyo5
Assay: as above
Protocol: as §1

Binder | SPOT peptide array binding signal intensity
B1 | ≤ 0
B2 | 44.5
B3 | 1.75

Molecular target: AgNbp2
Assay: as above
Protocol: as §1

Binder | SPOT peptide array binding signal intensity
B1 | 4.5
B2 | 44
B3 | 204

Molecular target: AgRvs167
Assay: as above
Protocol: as §1

Binder | SPOT peptide array binding signal intensity
B1 | ≤ 0
B2 | 14
B3 | 15.2

Molecular target: AgSho1
Assay: as above
Protocol: as §1

Binder | SPOT peptide array binding signal intensity
B1 | ≤ 0
B2 | 64
B3 | 64

Molecular target: AgSla1-D1-D2
Assay: as above
Protocol: as §1

Binder | SPOT peptide array binding signal intensity
B1 | 29
B2 | 58.5
B3 | 93

Molecular target: AgSla1-D3
Assay: as above
Protocol: as §1

Binder | SPOT peptide array binding signal intensity
B1 | 9
B2 | 13.5
B3 | 5

Molecular target: CaAbp1-D1
Assay: as above
Protocol: as §1

Binder | SPOT peptide array binding signal intensity
B1 | 292
B2 | 266
B3 | 218

Molecular target: CaAbp1-D2
Assay: as above
Protocol: as §1

Binder | SPOT peptide array binding signal intensity
B1 | 140
B2 | 430
B3 | 133

Molecular target: CaBbc1
Assay: as above
Protocol: as §1

Binder | SPOT peptide array binding signal intensity
B1 | 16.5
B2 | 111
B3 | 333

Molecular target: CaBem1-D1
Assay: as above
Protocol: as §1

Binder | SPOT peptide array binding signal intensity
B1 | ≤ 0
B2 | 27
B3 | 192

Molecular target: CaBzz1-D1
Assay: as above
Protocol: as §1

Binder | SPOT peptide array binding signal intensity
B1 | 150
B2 | 5.5
B3 | 233

Molecular target: CaBzz1-D2
Assay: as above
Protocol: as §1

Binder | SPOT peptide array binding signal intensity
B1 | 40.8
B2 | 31
B3 | 76.8

Molecular target: CaCyk3
Assay: as above
Protocol: as §1

Binder | SPOT peptide array binding signal intensity
B1 | 4
B2 | 1.5
B3 | 88.5

Molecular target: CaFus1
Assay: as above
Protocol: as §1

Binder | SPOT peptide array binding signal intensity
B1 | 39
B2 | 1930
B3 | 1050

Molecular target: CaHof1
Assay: as above
Protocol: as §1

Binder | SPOT peptide array binding signal intensity
B1 | 0.75
B2 | 0.25
B3 | 7.63e-06

Molecular target: CaHse1
Assay: as above
Protocol: as §1

Binder | SPOT peptide array binding signal intensity
B1 | ≤ 0
B2 | 296
B3 | 60.6

Molecular target: CaLsb1
Assay: as above
Protocol: as §1

Binder | SPOT peptide array binding signal intensity
B1 | 228
B2 | 2
B3 | 0.5

Molecular target: CaLsb4
Assay: as above
Protocol: as §1

Binder | SPOT peptide array binding signal intensity
B1 | ≤ 0
B2 | ≤ 0
B3 | 307

Molecular target: CaMyo5
Assay: as above
Protocol: as §1

Binder | SPOT peptide array binding signal intensity
B1 | ≤ 0
B2 | 85.2
B3 | 4

Molecular target: CaNbp2
Assay: as above
Protocol: as §1

Binder | SPOT peptide array binding signal intensity
B1 | 33
B2 | 358
B3 | 512

Molecular target: CaRvs167
Assay: as above
Protocol: as §1

Binder | SPOT peptide array binding signal intensity
B1 | 7.67
B2 | 54.7
B3 | 40.8

Molecular target: CaRvs167-3
Assay: as above
Protocol: as §1

Binder | SPOT peptide array binding signal intensity
B1 | 1.75
B2 | 70.5
B3 | 16.5

Molecular target: CaSho1
Assay: as above
Protocol: as §1

Binder | SPOT peptide array binding signal intensity
B1 | ≤ 0
B2 | 838
B3 | 526

Molecular target: CaSla1-D1-D2
Assay: as above
Protocol: as §1

Binder | SPOT peptide array binding signal intensity
B1 | 50
B2 | 25.5
B3 | 574

Molecular target: CaSla1-D3
Assay: as above
Protocol: as §1

Binder | SPOT peptide array binding signal intensity
B1 | ≤ 0
B2 | 23.8
B3 | 12.9

Molecular target: ScAbp1
Assay: as above
Protocol: as §1

Binder | SPOT peptide array binding signal intensity
B1 | 38
B2 | 48
B3 | 70.5

Molecular target: ScBbc1
Assay: as above
Protocol: as §1

Binder | SPOT peptide array binding signal intensity
B1 | 2
B2 | 0.75
B3 | 61.6

Molecular target: ScBem1-D1
Assay: as above
Protocol: as §1

Binder | SPOT peptide array binding signal intensity
B1 | 3
B2 | 6.5
B3 | 111

Molecular target: ScBzz1-D1
Assay: as above
Protocol: as §1

Binder | SPOT peptide array binding signal intensity
B1 | 20.5
B2 | 10
B3 | 42

Molecular target: ScBzz1-D2
Assay: as above
Protocol: as §1

Binder | SPOT peptide array binding signal intensity
B1 | 15.5
B2 | 10.5
B3 | 26.2

Molecular target: ScCyk3
Assay: as above
Protocol: as §1

Binder | SPOT peptide array binding signal intensity
B1 | ≤ 0
B2 | 29.5
B3 | 83.8

Molecular target: ScFus1
Assay: as above
Protocol: as §1

Binder | SPOT peptide array binding signal intensity
B1 | ≤ 0
B2 | 595
B3 | 722

Molecular target: ScHof1
Assay: as above
Protocol: as §1

Binder | SPOT peptide array binding signal intensity
B1 | ≤ 0
B2 | 3.5
B3 | 4.5

Molecular target: ScHse1
Assay: as above
Protocol: as §1

Binder | SPOT peptide array binding signal intensity
B1 | 267
B2 | 2940
B3 | 1120

Molecular target: ScLsb1
Assay: as above
Protocol: as §1

Binder | SPOT peptide array binding signal intensity
B1 | 162
B2 | 2.75
B3 | 63

Molecular target: ScLsb2
Assay: as above
Protocol: as §1

Binder | SPOT peptide array binding signal intensity
B1 | 838
B2 | 7
B3 | 5.5

Molecular target: ScLsb3
Assay: as above
Protocol: as §1

Binder | SPOT peptide array binding signal intensity
B1 | 7
B2 | 4
B3 | 1130

Molecular target: ScLsb4
Assay: as above
Protocol: as §1

Binder | SPOT peptide array binding signal intensity
B1 | ≤ 0
B2 | ≤ 0
B3 | 37.8

Molecular target: ScMyo3
Assay: as above
Protocol: as §1

Binder | SPOT peptide array binding signal intensity
B1 | ≤ 0
B2 | 29.5
B3 | ≤ 0

Molecular target: ScMyo5
Assay: as above
Protocol: as §1

Binder | SPOT peptide array binding signal intensity
B1 | 0.5
B2 | 67.2
B3 | 4.12

Molecular target: ScNbp2
Assay: as above
Protocol: as §1

Binder | SPOT peptide array binding signal intensity
B1 | 14.5
B2 | 104
B3 | 727

Molecular target: ScPex13
Assay: as above
Protocol: as §1

Binder | SPOT peptide array binding signal intensity
B1 | ≤ 0
B2 | ≤ 0
B3 | 16.2

Molecular target: ScRvs167
Assay: as above
Protocol: as §1

Binder | SPOT peptide array binding signal intensity
B1 | 16.7
B2 | 17
B3 | 148

Molecular target: ScSho1
Assay: as above
Protocol: as §1

Binder | SPOT peptide array binding signal intensity
B1 | 62.5
B2 | 1120
B3 | 1180

Molecular target: ScSla1-D1-D2
Assay: as above
Protocol: as §1

Binder | SPOT peptide array binding signal intensity
B1 | 135
B2 | 90.5
B3 | 2070

Molecular target: ScSla1-D3
Assay: as above
Protocol: as §1

Binder | SPOT peptide array binding signal intensity
B1 | 5
B2 | 2.25
B3 | 3.38

Molecular target: SpAbp1-D1
Assay: as above
Protocol: as §1

Binder | SPOT peptide array binding signal intensity
B1 | 29
B2 | 196
B3 | 20.5

Molecular target: SpBbc1
Assay: as above
Protocol: as §1

Binder | SPOT peptide array binding signal intensity
B1 | ≤ 0
B2 | 5.5
B3 | 14.8

Molecular target: SpBzz1-D1
Assay: as above
Protocol: as §1

Binder | SPOT peptide array binding signal intensity
B1 | 188
B2 | 28
B3 | 486

Molecular target: SpBzz1-D2
Assay: as above
Protocol: as §1

Binder | SPOT peptide array binding signal intensity
B2 | 2.5
B3 | ≤ 0

Molecular target: SpCyk3
Assay: as above
Protocol: as §1

Binder | SPOT peptide array binding signal intensity
B2 | ≤ 0
B3 | 4

Molecular target: SpHof1
Assay: as above
Protocol: as §1

Binder | SPOT peptide array binding signal intensity
B2 | 176
B3 | 406

Molecular target: SpHof1-2
Assay: as above
Protocol: as §1

Binder | SPOT peptide array binding signal intensity
B2 | 10.8
B3 | 61.6

Molecular target: SpHof1-3
Assay: as above
Protocol: as §1

Binder | SPOT peptide array binding signal intensity
B2 | 992
B3 | 610

Molecular target: SpHse1
Assay: as above
Protocol: as §1

Binder | SPOT peptide array binding signal intensity
B2 | 1960
B3 | 460

Molecular target: SpLsb1
Assay: as above
Protocol: as §1

Binder | SPOT peptide array binding signal intensity
B2 | 27.5
B3 | 87.8

Molecular target: SpLsb4
Assay: as above
Protocol: as §1

Binder | SPOT peptide array binding signal intensity
B2 | 20
B3 | 615

Molecular target: SpMyo1
Assay: as above
Protocol: as §1

Binder | SPOT peptide array binding signal intensity
B2 | 72.5
B3 | 12.1

Molecular target: SpNbp2
Assay: as above
Protocol: as §1

Binder | SPOT peptide array binding signal intensity
B2 | 125
B3 | 184

Molecular target: SpPex13
Assay: as above
Protocol: as §1

Binder | SPOT peptide array binding signal intensity
B2 | 7
B3 | 12.8

Molecular target: SpRvs167
Assay: as above
Protocol: as §1

Binder | SPOT peptide array binding signal intensity
B2 | 75
B3 | 24.8

Molecular target: SpSla1-D1-D2
Assay: as above
Protocol: as §1

Binder | SPOT peptide array binding signal intensity
B2 | 3
B3 | 53

Molecular target: SpSla1-D3
Assay: as above
Protocol: as §1

Binder | SPOT peptide array binding signal intensity
B2 | 13.5
B3 | 8
